Reference: PubChem BioAssay AID743449 (Broad Institute, 2014)
The whole screen tested about 9,900 compounds, of which about 90 (0.9%) were called active. Inconclusive results (about 2%) are left out.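 The calls were made as follows: active = mean normalized replicate activity at least 50 and at least half of replicates each reaching 50; inconclusive = only one of the two criteria met; inactive = neither criterion met.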 The entries come from a sample that favours actives as a whole.

Experiment: YAP1 pathway inhibitors via CTGF transcript, primary screen, DLD1 colon cancer cells, RT-qPCR, single point (AID 743449);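 also: 0% = neutral control wells and 100% = dasatinib control wells; higher means stronger suppression of CTGF expression like dasatinib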
Conditions: DLD1 CTGF mRNA qPCR, 24 h; at 12.5 µM; hits give high values

**Q.** With COc1ccccc1CN1[C@H](CO)[C@H](c2ccccc2)C12CN(C(=O)Cc1ccccc1)C2 as the compound, how does the inhibition read?
**A.** -16.1% (inactive)

**Q.** With O=C([C@H]1N[C@H]2c3cccc(=O)n3C[C@H]2[C@@H]1CO)N1CCCCC1 as the compound, how does the inhibition read?
**A.** -21.1% (inactive)

**Q.** For O=C(Cc1ccncc1)N1CCCCN2[C@H](CO)[C@@H](c3ccc(C#Cc4ccccc4F)cc3)[C@H]2C1, which inhibition is on record?
**A.** 54.3% (active)

**Q.** With O=C(Cc1ccncc1)N1CCCCN2[C@@H](CO)[C@@H](c3ccc(C#Cc4ccccc4F)cc3)[C@@H]2C1 as the compound, how does the inhibition read?
**A.** 27.9% (inactive)

**Q.** For COc1cccc(-c2ccc([C@@H]3[C@@H](CO)N4CCCCN(C(=O)Cc5ccncc5)C[C@@H]34)cc2)c1, which inhibition is on record?
**A.** 32.9% (inactive)

**Q.** With C[C@@H]1CN([C@@H](C)CO)C(=O)CCCn2nncc2CO[C@H]1CN(C)C(=O)Oc1cccc2ccccc12 as the compound, how does the inhibition read?
**A.** -0.0735% (inactive)

**Q.** With O=C(Cc1ccncc1)N1CCCCN2[C@H](CO)[C@@H](c3ccc(C#Cc4ccccc4F)cc3)[C@@H]2C1 as the compound, how does the inhibition read?
**A.** 39.4% (inactive)

**Q.** With COc1cccc(-c2ccc([C@H]3[C@H]4CN(C(=O)Cc5ccncc5)CCCCN4[C@H]3CO)cc2)c1 as the compound, how does the inhibition read?
**A.** 76.7% (active)

**Q.** Which inhibition does the source give for O=C(Cc1ccncc1)N1CCCCN2[C@H](C1)[C@@H](c1ccc(C#Cc3ccccc3F)cc1)[C@@H]2CO here?
**A.** 12.4% (inactive)

**Q.** With O=C(Cc1ccncc1)N1CCCCN2[C@H](C1)[C@H](c1ccc(C#Cc3ccccc3F)cc1)[C@@H]2CO as the compound, how does the inhibition read?
**A.** 104% (active)

**Q.** With COc1cccc(-c2ccc([C@H]3[C@@H](CO)N4CCCCN(C(=O)Cc5ccncc5)C[C@@H]34)cc2)c1 as the compound, how does the inhibition read?
**A.** 18.9% (inactive)

**Q.** Which inhibition does the source give for O=C(Cc1ccncc1)N1CCCCN2[C@@H](CO)[C@H](c3ccc(C#Cc4ccccc4F)cc3)[C@@H]2C1 here?
**A.** 22.3% (inactive)

**Q.** Which inhibition does the source give for C/C=C/c1ccc([C@H]2[C@@H](CO)N3CCCCN(C(=O)Cc4cccnc4)C[C@@H]23)cc1 here?
**A.** -13.7% (inactive)

**Q.** For C/C=C/c1ccc([C@H]2[C@H](CO)N3CCCCN(C(=O)Cc4cccnc4)C[C@@H]23)cc1, which inhibition is on record?
**A.** 13.9% (inactive)

**Q.** With O=C(O)[C@H]1[C@H](CO)[C@H]2Cn3c(ccc(-c4ccncc4)c3=O)[C@@H]1N2S(=O)(=O)c1ccccc1F as the compound, how does the inhibition read?
**A.** -4.67% (inactive)
